# Data from PubChem BioAssay (Tox21).
# “And” between values parts separate entries of the source, which are not always exact repeats. Equal values may be shown once. Inconclusive results are not listed. Unmarked numbers belong to inactive results. The source made the active and inactive calls. Calls come from the whole dose curve; as a rule, active = well fitted cell-killing curve with a large enough effect in the repeat runs; inconclusive = weak or mixed curves, or effect the other way; inactive = no such curve, though single readings can be large or run the other way.
# Assay: Caspase-3/7 induction in CHO-K1 cells by small molecules, qHTS cell viability counter screen (AID 1346979); note: nearly all actives have a fitted effect of over 35% in size
# Conditions: CellTiter-Fluor fluorescence, 17 h; series mostly up to 92.4 µM; activity change, negative = cytotoxicity: at the top concentration
# Excerpt: National Center for Advancing Translational Sciences [NCATS]
# NIH Chemical Genomics Center [NCGC]
# U.S. Environmental Protection Agency [EPA]
# National Institutes of Environmental Health Sciences [NIEHS]
# National Toxicology Program [NTP]
# U.S. Food and Drug Administration [FDA]
# Apoptosis is a process of programmed cell death and plays a central role in the development of multicellular organisms. It is a highly regulated process and induces cell death by activating caspases, which are the members of cysteine aspartic acid-specific protease (caspase) family. Caspases involved in apoptosis are classified by their mechanism of action as initiator caspases (caspase-2, -8, -9 and -10) and executioner caspases (caspase-3, -6, and -7). Inhibition of apoptosis results in number of cancers, autoimmune diseases, inflammatory diseases and viral infection. To identify small molecule compounds that induce apoptosis, a homogeneous, luminescent Caspase-Glo 3/7 assay was used. Wild type CHO-K1 cells were used to screen Tox21 libraries for identifying caspase-3/7 activity inducers. Also cytotoxicity of the compounds was tested in parallel by measuring the cell viability using CellTiter-Fluor assay system in the same wells.
# Tox21 Assay Protocol Summary:
# CHO-K1 cells were dispensed at 1,500 per well in 5uL of culture medium into white solid bottom 1536-well plates (Corning Life Sciences, Corning, NY) using a Multidrop Combi (Thermo Scientific, Waltham, MA) dispenser. The assay plates were incubated at 37 C and 5% CO2 for 5hr, and then 23nL of compounds dissolved in DMSO and positive control were transferred using a Pintool station (Wako, San Diego, CA). The assay plates were incubated at 37C and 5% CO2 for 17hr. For cytotoxicity read, after 16hr incubation at 37C, 1uL CellTiter-Fluor reagent (Promega Corporation, Madison, WI) was added to each well of the assay plates using Flying Reagent Dispenser (FRD, Aurora Discovery, San Diego, CA). After 1hr incubation at 37C and 5% CO2, the fluorescence signal was quantified using a ViewLux plate reader (PerkinElmer, Shelton, CT).
# % is set by controls: 0 for no effect and ±100 for the full control effect; potency is the fitted concentration of half-maximal effect.
SMILES,Potency,"activity change, negative = cytotoxicity"
OC1(c2ccc(Cl)c(C(F)(F)F)c2)CCN(CCCC(c2ccc(F)cc2)c2ccc(F)cc2)CC1,13.3 µM (active),–
O=[N+]([O-])c1ccccc1Nc1ccccc1,–,-0.915%
C=CC(=O)OCC(CO)(COC(=O)C=C)COC(=O)C=C,2.74 µM (active) and 6.11 µM (active),–
CC(C)CCCCCCCCCCCCCCC(=O)O,–,-11.5%
Oc1ccc2cc(SSc3ccc4cc(O)ccc4c3)ccc2c1,48.6 µM (active) and 54.5 µM (active),–
CC1=C(C(=O)OC(C)C)C(c2cccc([N+](=O)[O-])c2)C(C(=O)OC2CN(C(c3ccccc3)c3ccccc3)C2)=C(N)N1 (stereo not given),21.1 µM (active),–
CC(C)n1nc(-c2cc3cc(O)ccc3[nH]2)c2c(N)ncnc21,1.06 µM (active),–
COC(=O)C1=C(C)NC(C)=C(C(=O)OCC(C)C)C1c1ccccc1[N+](=O)[O-] (stereo not given),61.1 µM (active) and 29.8 µM (active),–
Cc1nc(-c2ccc3c(c2)CCN(CCC2CCC(NC(=O)/C=C/c4ccc(F)cc4)CC2)CC3)no1 (stereo not given),6.87 µM (active),–
Oc1ccc(N=Nc2ccccc2)cc1,61.9 µM (active),–
CC1=C(/C=C/C(C)=C/C=C/C(C)=C/C=O)C(C)(C)CCC1,21.6 µM (active),–
N#CSc1ccc(N)c([N+](=O)[O-])c1,38.8 µM (active),–
CC[C@@]1(O)C(=O)OCc2c1cc1n(c2=O)Cc2c-1nc1ccccc1c2/C=N/OC(C)(C)C,0.75 µM (active),–
O=c1cccccc1O,7.84 µM (active),–
C1CCCC1,–,0.216%
O=c1cc(-c2ccc(O)cc2)oc2cc(O)cc(O)c12,55.2 µM (active) and 43.3 µM (active),–
CC(C)(C)C(=O)OCOC(=O)[C@@H]1N2C(=O)[C@@H](NC(=O)[C@H](N)c3ccccc3)[C@H]2SC1(C)C,–,10.6% [at 42.5 µM]
CN(C)C(=O)C1(N2CCCCC2)CCN(CC[C@@]2(c3ccc(Cl)c(Cl)c3)CN(C(=O)c3ccccc3)CCO2)CC1,28.6 µM (active),–
CNC(=O)c1ccccc1,–,-2.6%
CC(C)(C)NC(=O)[C@@H]1C[C@@H]2CCCC[C@@H]2CN1C[C@@H](O)[C@H](Cc1ccccc1)NC(=O)[C@H](CC(N)=O)NC(=O)c1ccc2ccccc2n1,19.6 µM (active),–

SMILES,Potency,"activity change, negative = cytotoxicity"
CCCCCOc1ccccc1/C(=C\SC)n1ccnc1,16.8 µM (active),–
CCCCCCCCCCCCCCCCCC[N+](C)(C)Cc1ccccc1,4.9 µM (active),–
NNC(=O)c1cccc(C(=O)NN)c1,–,-0.354%
O=C(c1ccc(F)cc1)C1CCN(CCn2c(=O)[nH]c3ccccc3c2=O)CC1,–,-3.36% [at 42.5 µM]
Nc1ccccc1O,24 µM (active),–
O=C(Nc1cccc(Cl)c1)OCC#CCCl,30.6 µM (active),–
CCN(C(=O)N(CC)c1ccccc1)c1ccccc1,–,-3.21%
CCCCCCCCOC(=O)c1ccc(O)cc1,24.3 µM (active),–
CC[C@H]1O[C@]2(CC[C@@H]1C)C[C@@H]1C[C@@H](C/C=C(\C)C[C@@H](C)/C=C/C=C3\CO[C@@H]4[C@H](O)C(C)=C[C@@H](C(=O)O1)[C@]34O)O2,17.1 µM (active),–
C[n+]1ccn(Cc2ccccc2)c1,–,0.171%
CCCCCCCCCCn1cc[n+](CCCCCCCCCC)c1C,6.87 µM (active),–
C=C(C)C(=O)OCC(O)COc1ccc(C(C)(C)c2ccc(OCC(O)COC(=O)C(=C)C)cc2)cc1 (stereo not given),54.5 µM (active),–
CCCC/C=C/CCCCO,–,8.29%
Fc1ccc(C(c2ccc(F)cc2)N2CCN(C/C=C/c3ccccc3)CC2)cc1,33.5 µM (active),–
Clc1ccc2n[nH]nc2c1,–,-0.575%
CCCCc1oc2ccc(NS(C)(=O)=O)cc2c1C(=O)c1ccc(OCCCN(CCCC)CCCC)cc1,16.8 µM (active),–
C[C@]12CCC(=O)C=C1CC[C@@H]1[C@@H]2[C@@H](O)C[C@@]2(C)[C@H]1CC[C@]2(O)C(=O)COC(=O)CCC(=O)O,–,0.787% [at 42.5 µM]
CCC(C)(C)C1CCCCC1OC(C)=O (stereo not given),–,5.06%
Nc1ccc2cc(S(=O)(=O)O)cc(O)c2c1N=Nc1ccccc1C(F)(F)F,54.5 µM (active),–
CCCCCCCCCCCCCC[P+](CCCC)(CCCC)CCCC (tested in a mixture with another compound),7.74 µM (active),–
